We go through ten compounds from PubChem BioAssay.

Assay [1] in a line: viability loss in pontine glioma line – cell-based, SU-DIPG-XXV, MIPE5.0, CellTiter-Glo, qHTS, dose response (AID 1347065; cut-off not given, nearly all actives have AC50 up to about 26 µM;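 note: cells exposed to compound for 48 hours before ATP readout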). The settings on record: CellTiter-Glo ATP luminescence.
Assay [2] is described as follows: growth inhibition of DIPG glioma cells, dose response, cell-based, SU-DIPG-XIII, MIPE5.0, CellTiter-Glo, qHTS (AID 1347064; cut-off not given, nearly all actives have AC50 up to about 23 µM;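 for AC50: cells exposed to compound for 48 hours before the viability read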). The settings on record: SU-DIPG-XIII viability, CellTiter-Glo ATP luminescence. (ATP-based viability assays read luminescence as a measure of living cells.)
Assay [3] can be described thus: SU-DIPG-XXV glioma cell viability, MIPE5.0 library, qHTS (AID 1347068; cut-off not given, nearly all actives have IC50 up to about 30 µM).
Assay [4] in a line: JHH-DIPG-1 glioma cell viability, MIPE5.0 library, CellTiter-Glo luminescence, qHTS (AID 1347067; cut-off not given, nearly all actives have AC50 up to about 26 µM;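 note: cells exposed to compound for 48 hours before readout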). The note with it: JHH-DIPG-1 glioma viability, CellTiter-Glo ATP luminescence.
Assay [5] can be described thus: sensitizers of A549 cells to miR-34 induction, primary screen, imaging, A549 dox-inducible miR-34, nuclei and caspase counts (AID 1347080;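 active = compounds whose cell count with miR-34 switched on is under 0.7 times the count with it off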). The settings on record: A549 miR-34 inducible, Hoechst nuclei count, 48 h.
Assay [6] can be described thus: modifiers of HSF1 nuclear foci, imaging, Selleck Cancer Library (AID 1347162; in the data active = plate-normalised HSF1 focus index below about 0.46). The settings on record: human cells, at 10 µM; SSMD: measured here: HSF1 foci SSMD mean; cell count: measured here: cell number; plate-normalised HSF1 focus index: stronger effect = lower value.
Assay [7] in a line: survival rescue of mitochondrial mutant cells in low glucose, primary screen, MELAS cybrids, Rieske KO mouse fibroblasts, CellTiter-Glo (AID 1508586;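 active = mean z-score across replicates of 1.96 or higher in either the MELAS or the Rieske mutant cell line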;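 note: z relative to plate mean and SD of compound and empty wells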).
Assay [8] can be described thus: ovarian cancer cell viability with rucaparib, profiling panel, oncology-focused library, rucaparib conditional (AID 1508598). The settings on record: patient-derived ovarian cancer cells, CellTiter-Glo viability, 144 h, stronger effect = lower value.

Each structure is given as a SMILES string. Inconclusive results are not listed. Activity calls are given as the source filed them.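 Rule for the calls, unless noted: active = normalized viability below 100% at a tested concentration; inactive = the rest.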

For `CC1=C2C[C@H]3[C@@H](CC[C@@H]4C[C@H](NS(C)(=O)=O)CC[C@@]43C)[C@@H]2CC[C@@]2(C1)O[C@@H]1C[C@H](C)CN[C@H]1[C@H]2C`, the AC50 – broadly, the concentration at which the activity in the assay is half-maximal – in assay [1] was 20.9 µM (active).

`CCNC1(C(N)=O)CCN(c2ncnc3c2nc(-c2ccccc2Cl)n3-c2ccc(Cl)cc2)CC1`: in assay [1], the AC50 was 11.8 µM (active).

`C[C@@H](Nc1ncnc2[nH]c(-c3ccc(O)cc3)cc12)c1ccccc1`: the result in assay [2] and in assay [3] was inactive.

As to `COc1cc2ncnc(Nc3cccc(Cl)c3F)c2cc1OC(=O)N1CCN(C)C[C@H]1C`, the compound was called inactive in assay [2] and in assay [3].

Turning to `CN1CCN(c2nc(C3=C(c4c[nH]c5ccccc45)C(=O)NC3=O)c3ccccc3n2)CC1`, the outcome in assay [2], in assay [4] and in assay [3] was inactive. The fold change in assay [5] (stronger effect = lower value, cell number ratio, induced over uninduced) was 0.982 (inactive); in assay [5] (measured here: relative caspase fold change +Dox/-Dox), 0.809. Further, the cell count in assay [5] (measured here: total cells with miR-34 induction, stronger effect = lower value) turned out to be 8410; in assay [5] (measured here: total cells without miR-34 induction) it was 8570; in assay [6] it was 7110. Moreover, in assay [6], the SSMD worked out at 1.44. Also, in assay [6], the plate-normalised HSF1 focus index is 1.09 (inactive). The z-score in assay [7] (MELAS cybrid survival, CellTiter-Glo 48 h, stronger effect = higher value) is -0.37 (inactive); in assay [7] (Rieske KO mouse fibroblast survival, CellTiter-Glo 72 h), 0.177. Besides, the viability – broadly, a read-out of living cells in per cent, often relative to untreated cells – in assay [8] (at 0.000305 µM, OCI-C5x cells, with rucaparib 10 µM, 100% = cells with rucaparib alone) was 105% (inactive); in assay [8] (at 0.000305 µM, OCI-C5x cells, without rucaparib), 102% (inactive); in assay [8] (at 0.000305 µM, OCI-P5x cells, with rucaparib 20 µM, 100% = cells with rucaparib alone), 96.2% (active); in assay [8] (at 0.000305 µM, OCI-P5x cells, without rucaparib), 83.9% (active); in assay [8] (at 0.00122 µM, OCI-C5x cells, with rucaparib 10 µM, 100% = cells with rucaparib alone), 116% (inactive); in assay [8] (at 0.00122 µM, OCI-C5x cells, without rucaparib), 119% (inactive). The viability in assay [8] (at 0.00122 µM, OCI-P5x cells, with rucaparib 20 µM, 100% = cells with rucaparib alone) is 102% (inactive); in assay [8] (at 0.00122 µM, OCI-P5x cells, without rucaparib) it was 88.4% (active); in assay [8] (at 0.00488 µM, OCI-C5x cells, with rucaparib 10 µM, 100% = cells with rucaparib alone), 112% (inactive); in assay [8] (at 0.00488 µM, OCI-C5x cells, without rucaparib), 120% (inactive); in assay [8] (at 0.00488 µM, OCI-P5x cells, with rucaparib 20 µM, 100% = cells with rucaparib alone) it was 106% (inactive); in assay [8] (at 0.00488 µM, OCI-P5x cells, without rucaparib), 97.3% (active). The viability is 114% (inactive) in assay [8] (at 0.0195 µM, OCI-C5x cells, with rucaparib 10 µM, 100% = cells with rucaparib alone); 122% (inactive) in assay [8] (at 0.0195 µM, OCI-C5x cells, without rucaparib); 102% (inactive) in assay [8] (at 0.0195 µM, OCI-P5x cells, with rucaparib 20 µM, 100% = cells with rucaparib alone); 96.2% (active) in assay [8] (at 0.0195 µM, OCI-P5x cells, without rucaparib); 113% (inactive) in assay [8] (at 0.0781 µM, OCI-C5x cells, with rucaparib 10 µM, 100% = cells with rucaparib alone); 116% (inactive) in assay [8] (at 0.0781 µM, OCI-C5x cells, without rucaparib). Moreover, the viability was 110% (inactive) in assay [8] (at 0.0781 µM, OCI-P5x cells, with rucaparib 20 µM, 100% = cells with rucaparib alone); 101% (inactive) in assay [8] (at 0.0781 µM, OCI-P5x cells, without rucaparib); 109% (inactive) in assay [8] (at 0.313 µM, OCI-C5x cells, with rucaparib 10 µM, 100% = cells with rucaparib alone); 129% (inactive) in assay [8] (at 0.313 µM, OCI-C5x cells, without rucaparib); 117% (inactive) in assay [8] (at 0.313 µM, OCI-P5x cells, with rucaparib 20 µM, 100% = cells with rucaparib alone); 107% (inactive) in assay [8] (at 0.313 µM, OCI-P5x cells, without rucaparib). The viability in assay [8] (at 1.25 µM, OCI-C5x cells, with rucaparib 10 µM, 100% = cells with rucaparib alone) was 114% (inactive); in assay [8] (at 1.25 µM, OCI-C5x cells, without rucaparib), 122% (inactive); in assay [8] (at 1.25 µM, OCI-P5x cells, with rucaparib 20 µM, 100% = cells with rucaparib alone), 115% (inactive); in assay [8] (at 1.25 µM, OCI-P5x cells, without rucaparib), 109% (inactive); in assay [8] (at 5 µM, OCI-C5x cells, with rucaparib 10 µM, 100% = cells with rucaparib alone) it was 129% (inactive); in assay [8] (at 5 µM, OCI-C5x cells, without rucaparib), 135% (inactive). The viability in assay [8] (at 5 µM, OCI-P5x cells, with rucaparib 20 µM, 100% = cells with rucaparib alone) was 141% (inactive); in assay [8] (at 5 µM, OCI-P5x cells, without rucaparib) it was 109% (inactive).

For `C[C@@H](Nc1cc(F)cc(F)c1)c1cc(C(=O)N(C)C)cc2c(=O)cc(N3CCOCC3)oc12`, in assay [1], the AC50 is 9.34 µM (active).

With `C[C@@H]1C[C@H](N)C[C@H](c2ccncc2NC(=O)c2ccc(F)c(-c3c(F)cccc3F)n2)C1`, the AC50 in assay [1] is 9.34 µM (active).

Consider `CC1(C)CC[C@]2(C(=O)O)CC[C@]3(C)C(=CC[C@@H]4[C@@]5(C)C[C@@H](O)[C@H](O)C(C)(C)[C@@H]5CC[C@]43C)[C@@H]2C1`, for which the AC50 in assay [1] was 20.9 µM (active).

Take `CN(Cc1ccccc1)C(=O)c1ccc(S(=O)(=O)Nc2ccccc2)cc1`: the compound was called inactive in assay [2], in assay [4] and in assay [3].

For `Nc1nc(-c2nn(Cc3ccccc3F)c3ncccc23)ncc1C1CC1`, the half-maximal activity concentration (AC50) in assay [2] is 11.8 µM (active). Besides, in assay [3], the compound was classed as inactive.
